“And” between values parts separate entries of the source, which are not always exact repeats. Identical values can stand only once. Results filed as inconclusive are left out. The source made the active and inactive calls. Unless noted, calls come from the whole dose curve; as a rule, active = well fitted curve in the direction sought with a large enough effect in the repeat runs; inconclusive = weak or mixed curves; inactive = no such curve, though single readings can be large; an effect the other way counts as inactive or inconclusive.

This is an account of results in PubChem BioAssay (Tox21).

The nature of test [1]: qHTS assay to identify aromatase inhibitors - cell viability counter screen (AID 743084).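 Note: cells stimulated with testosterone during compound exposure; nearly all actives have a fitted effect of over 55% in size.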
For test [2], the target named is Aryl hydrocarbon receptor (Homo sapiens) (UniProt P35869). Description: qHTS assay to identify small molecule that activate the aryl hydrocarbon receptor (AhR) signaling pathway (AID 743085).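 For activation: HG2L7.5c1 human HepG2 liver cells with stably integrated DRE-driven firefly reporter; series mostly up to about 70 µM.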 Note: nearly all actives have a fitted effect of over 15% in size. Note: potency is the fitted concentration of half-maximal effect. The method, boiled down:
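Cell line HG2L7.5c1 (human hepatoma, 20× DRE-luc). Plated, 5 h 37C, compound/DMSO added, 24 h 37C. CellTiter-Fluor 30 min 37C → fluorescence; then ONE-Glo 30 min RT → luminescence.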

A short description of test [3]: qHTS assay to identify small molecule that activate the aryl hydrocarbon receptor (AhR) signaling pathway - cell viability counter screen (AID 743086).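 Note: HepG2 liver cells carrying the AhR DRE luciferase reporter; series mostly up to about 70 µM; nearly all actives have a fitted effect of over 45% in size.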 The method, boiled down:
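HepG2-AhR-luc (HG2L7.5c1) cells, 4000/well, treated 24 h at 37 C with compound; viability measured as CellTiter-Fluor fluorescence after 30 min in the same wells as the luciferase read.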

Test [4] concerns the target Peroxisome proliferator-activated receptor gamma (Homo sapiens) (UniProt P37231). The experiment in a line: qHTS assay to identify small molecule agonists of the peroxisome proliferator-activated receptor gamma (PPARg) signaling pathway (AID 743094; active = well fitted activation curve with a large enough effect in the signal ratio in the repeat runs, not every such curve was filed as active; the % refers to the signal ratio). The method, boiled down: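 Cell-based bla reporter, HEK293H background, PPARg-driven UAS. Pre-incubation 5 h, 37C, 5% CO2. Compound 17 h, 37C. Substrate 1 h RT; fluorescence.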

Test [5] has the same target. The experiment in a line: qHTS assay to identify small molecule antagonists of the peroxisome proliferator-activated receptor gamma (PPARg) signaling pathway (AID 743191; calls by dose curve; note: series mostly up to about 63 µM; nearly all actives have a fitted effect of over 30% in size). The method, boiled down: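 GeneBLAzer PPARg UAS-bla HEK293H cells, 5 h post-plating, exposed to compounds 17 h at 37C. LiveBLAzer B/G FRET substrate added for 1 h at room temperature; beta-lactamase reporter read by fluorescence intensity.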

Test [6] can be described thus: qHTS assay to identify small molecule antagonists of the peroxisome proliferator-activated receptor gamma (PPARg) signaling pathway - cell viability counter screen (AID 743194). Note: nearly all actives have a fitted effect of over 55% in size. The method, boiled down: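 Cytotoxicity counter screen in PPARg-bla HEK293H cells, same wells as reporter assay. Compounds plus 50 nM rosiglitazone (final) for 17 h at 37 C, then viability read by CellTiter-Glo luminescence.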

The nature of test [7]: qHTS assay for small molecule agonists of the antioxidant response element (ARE) signaling pathway (AID 743202; active = well fitted activation curve with a large enough effect in the signal ratio in the repeat runs, not every such curve was filed as active; the % refers to the signal ratio). The method, boiled down: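 HepG2 ARE-bla cells; 16 h treatment at 37 C; FRET-based beta-lactamase fluorescence read after 2 h substrate incubation at room temperature.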
Test [8] is described as follows: qHTS assay for small molecule agonists of the antioxidant response element (ARE) signaling pathway - cell viability counter screen (AID 743203; calls by dose curve; note: nearly all actives have a fitted effect of over 55% in size). The method, boiled down: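 Measured in the same wells as the beta-lactamase ARE reporter, this read-out is CellTiter-Glo luminescence from HepG2 ARE-bla cells given compounds for 16 hrs.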
The nature of test [9]: qHTS assay for small molecule activators of the heat shock response signaling pathway - cell viability counter screen (AID 743209). Note: nearly all actives have a fitted effect of over 50% in size. The method, boiled down:
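Same-well multiplex: after 2.5 h room-temperature incubation with LiveBLAzer B/G substrate and fluorescence reading, CellTiter-Glo reagent was added to HSE-bla HeLa cells that had received compound for 5 h at 37 C; luminescence read after 30 min.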

Test [10] in a line: qHTS assay to identify small molecule agonists of the peroxisome proliferator-activated receptor delta (PPARd) signaling pathway - cell viability counter screen (AID 743211). Note: nearly all actives have a fitted effect of over 55% in size. The method, boiled down: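 HEK293H PPARd-bla, 3000 cells/well; 5 h preincubation 37C/5% CO2; cpd in DMSO, 17 h 37C; B/G FRET substrate 2 h RT; CellTiter-Glo 30 min RT, luminescence.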
The target of test [11] is Peroxisome proliferator-activated receptor delta (Homo sapiens) (UniProt Q03181). The experiment in a line: qHTS assay to identify small molecule agonists of the peroxisome proliferator-activated receptor delta (PPARd) signaling pathway (AID 743212; calls by dose curve). The method, boiled down: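 Tox21 library screened in GeneBLAzer PPARd UAS-bla HEK293H cells. After compound treatment at 37 C, a FRET-based beta-lactamase substrate was applied for 2 h and fluorescence recorded.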

A short description of test [12]: qHTS assay to identify small molecule antagonists of the peroxisome proliferator-activated receptor delta (PPARd) signaling pathway - cell viability counter screen (AID 743213). Note: nearly all actives have a fitted effect of over 50% in size. The method, boiled down:
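PPARd-bla HEK293H cells (3000/well) got compound plus 300 nM L165041 agonist for 17 h at 37 C. Viability in the same wells came from CellTiter-Glo luminescence after 30 min at room temperature.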

The target of test [13] is Peroxisome proliferator-activated receptor delta (Homo sapiens) (UniProt Q03181). The experiment in a line: qHTS assay to identify small molecule antagonists of the peroxisome proliferator-activated receptor delta (PPARd) signaling pathway (AID 743215; active = well fitted inhibition curve with a large enough effect in the signal ratio in the repeat runs, not every such curve was filed as active; the % refers to the signal ratio;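 note: cells stimulated with agonist L165041 at 300 nM final during compound exposure; series mostly up to about 62 µM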). The method, boiled down:
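Fluorescence from cleaved LiveBLAzer B/G FRET substrate (2 h, room temperature) reports PPARd-driven beta-lactamase in HEK293H UAS-bla cells. Cells had been treated 17 h at 37 C with compound plus 300 nM final L165041.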

The nature of test [14]: qHTS assay to identify small molecule antagonists of the farnesoid-X-receptor (FXR) signaling pathway - cell viability counter screen (AID 743221; active = well fitted cell-killing curve with a large enough effect in the repeat runs, not every such curve was filed as active; note: nearly all actives have a fitted effect of over 50% in size). The method, boiled down:
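Luminescence from CellTiter-Glo measures cytotoxicity in GeneBLAzer FXR-UAS-bla HEK 293T cells. Cells were exposed to compounds with 50 uM chenodeoxycholic acid (final) for 16 h at 37 C, in wells also used for the reporter readout.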

The target of test [15] is Vitamin D3 receptor (Homo sapiens) (UniProt P11473). Description: qHTS assay to identify small molecule agonists of the vitamin D receptor (VDR) signaling pathway (AID 743222; calls by dose curve). The method, boiled down: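 Following 4 h attachment at 37C, VDR-bla cells (2,000 per well) received DMSO-dissolved compounds or controls. After 16 h incubation, LiveBLAzer B/G FRET substrate was added and fluorescence read 2 h later at room temperature.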

Test [16] shares this target. The experiment in a line: qHTS assay to identify small molecule antagonists of the vitamin D receptor (VDR) signaling pathway (AID 743223; active = well fitted inhibition curve with a large enough effect in the signal ratio in the repeat runs, not every such curve was filed as active; the % refers to the signal ratio). The method, boiled down:
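Antagonist mode uses 1alpha,25-dihydroxyvitamin D3 at 3 nM final as stimulus. VDR-bla cells receive compounds in DMSO, incubate 16 h at 37C, then a beta-lactamase FRET substrate for 2 h at room temperature before fluorescence measurement.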

Test [17] is described as follows: qHTS assay for small molecule activators of the heat shock response signaling pathway (AID 743210; active = well fitted activation curve with a large enough effect in the signal ratio in the repeat runs, with a control signal flat, not every such curve was filed as active; the % refers to the signal ratio;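 note: HeLa cells with beta-lactamase reporter driven by heat shock elements; series mostly up to about 63 µM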). The method, boiled down:
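Following overnight attachment, HSE-bla HeLa cells received test compounds for 5 h at 37 C; beta-lactamase activity was then detected via FRET substrate fluorescence.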

Test [18] can be described thus: qHTS assay to identify small molecule agonists of the farnesoid-X-receptor (FXR) signaling pathway - cell viability counter screen (AID 743218). Note: nearly all actives have a fitted effect of over 45% in size. The method, boiled down:
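Readout: CellTiter-Glo luminescence, 30 min RT, multiplexed after the FXR-bla FRET reading. HEK 293T FXR-UAS-bla cells received compound 5 h post-plating and were incubated 16 h at 37 C.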

Test [19] concerns the target Bile acid receptor (Homo sapiens) (UniProt Q96RI1). The experiment in a line: qHTS assay to identify small molecule antagonists of the farnesoid-X-receptor (FXR) signaling pathway (AID 743217; active = well fitted inhibition curve with a large enough effect in the signal ratio in the repeat runs, not every such curve was filed as active; the % refers to the signal ratio). The method, boiled down:
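FRET fluorescence after 2 h room-temperature LiveBLAzer loading gives the readout. Prior step: FXR-bla HEK 293T cells, seeded and incubated 5 h, received test compounds plus 50 uM final CDCA for 16 h at 37 °C.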

The target is the same in test [20]. The experiment in a line: qHTS assay to identify small molecule agonists of the farnesoid-X-receptor (FXR) signaling pathway (AID 743220; active = well fitted activation curve with a large enough effect in the signal ratio in the repeat runs, not every such curve was filed as active; the % refers to the signal ratio). The method, boiled down: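 FXR-UAS-bla HEK 293T cells carrying a UAS-driven beta-lactamase reporter were plated for 5 h at 37C/5% CO2, then exposed to DMSO-dissolved Tox21 10K compounds for 16 h at 37C. A LiveBLAzer B/G FRET substrate was loaded for 2 h at room temperature before fluorescence reading.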

Sequence of Aryl hydrocarbon receptor (Homo sapiens) (P35869 whole entry, looked up): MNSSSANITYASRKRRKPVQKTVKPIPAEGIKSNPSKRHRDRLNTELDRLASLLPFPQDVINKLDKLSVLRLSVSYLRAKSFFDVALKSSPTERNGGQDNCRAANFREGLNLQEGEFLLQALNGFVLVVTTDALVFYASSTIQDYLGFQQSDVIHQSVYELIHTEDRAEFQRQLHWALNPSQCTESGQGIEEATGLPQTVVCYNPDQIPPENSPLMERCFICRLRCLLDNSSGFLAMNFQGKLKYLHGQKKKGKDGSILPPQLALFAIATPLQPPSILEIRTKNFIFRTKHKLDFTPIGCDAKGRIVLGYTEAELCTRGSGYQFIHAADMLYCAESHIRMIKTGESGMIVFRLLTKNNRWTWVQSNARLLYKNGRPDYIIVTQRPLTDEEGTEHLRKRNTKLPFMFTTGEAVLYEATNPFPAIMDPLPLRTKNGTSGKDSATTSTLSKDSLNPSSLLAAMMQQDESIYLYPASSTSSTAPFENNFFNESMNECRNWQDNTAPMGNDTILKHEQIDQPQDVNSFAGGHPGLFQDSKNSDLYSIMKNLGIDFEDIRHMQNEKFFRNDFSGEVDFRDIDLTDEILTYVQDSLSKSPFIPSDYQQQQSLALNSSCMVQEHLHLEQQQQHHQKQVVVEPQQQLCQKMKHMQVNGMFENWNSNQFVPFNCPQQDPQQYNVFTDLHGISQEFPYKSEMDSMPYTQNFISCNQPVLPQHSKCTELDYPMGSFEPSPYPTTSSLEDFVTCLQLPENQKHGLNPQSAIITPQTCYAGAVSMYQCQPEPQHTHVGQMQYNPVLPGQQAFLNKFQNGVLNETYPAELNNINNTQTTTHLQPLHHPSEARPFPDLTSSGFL
Sequence of Peroxisome proliferator-activated receptor delta (Homo sapiens) (Q03181 whole entry, looked up): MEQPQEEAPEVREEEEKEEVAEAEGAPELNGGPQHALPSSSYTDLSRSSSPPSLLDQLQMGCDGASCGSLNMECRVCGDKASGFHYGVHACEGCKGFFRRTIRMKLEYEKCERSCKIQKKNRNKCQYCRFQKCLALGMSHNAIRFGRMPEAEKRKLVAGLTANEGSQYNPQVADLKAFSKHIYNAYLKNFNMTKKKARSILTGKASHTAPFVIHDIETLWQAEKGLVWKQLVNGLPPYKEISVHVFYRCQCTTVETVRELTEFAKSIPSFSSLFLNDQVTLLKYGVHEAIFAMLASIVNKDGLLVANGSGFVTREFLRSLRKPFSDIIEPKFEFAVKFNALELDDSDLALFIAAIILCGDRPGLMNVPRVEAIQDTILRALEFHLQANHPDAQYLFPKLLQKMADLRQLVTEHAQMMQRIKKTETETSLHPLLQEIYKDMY
Sequence of Vitamin D3 receptor (Homo sapiens) (P11473 whole entry, looked up): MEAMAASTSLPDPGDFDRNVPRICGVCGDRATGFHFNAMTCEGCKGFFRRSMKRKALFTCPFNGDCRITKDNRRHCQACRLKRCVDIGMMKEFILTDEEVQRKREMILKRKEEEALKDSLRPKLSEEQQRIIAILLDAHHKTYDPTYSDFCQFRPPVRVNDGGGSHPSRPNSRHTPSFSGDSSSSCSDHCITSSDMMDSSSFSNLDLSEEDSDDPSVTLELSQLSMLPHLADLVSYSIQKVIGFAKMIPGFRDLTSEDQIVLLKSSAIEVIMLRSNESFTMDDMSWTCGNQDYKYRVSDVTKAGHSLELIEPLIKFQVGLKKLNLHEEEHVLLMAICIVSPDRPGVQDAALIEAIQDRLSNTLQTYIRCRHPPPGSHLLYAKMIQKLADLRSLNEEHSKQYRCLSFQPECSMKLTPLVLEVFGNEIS
Sequence of Peroxisome proliferator-activated receptor gamma (Homo sapiens) (P37231 whole entry, looked up): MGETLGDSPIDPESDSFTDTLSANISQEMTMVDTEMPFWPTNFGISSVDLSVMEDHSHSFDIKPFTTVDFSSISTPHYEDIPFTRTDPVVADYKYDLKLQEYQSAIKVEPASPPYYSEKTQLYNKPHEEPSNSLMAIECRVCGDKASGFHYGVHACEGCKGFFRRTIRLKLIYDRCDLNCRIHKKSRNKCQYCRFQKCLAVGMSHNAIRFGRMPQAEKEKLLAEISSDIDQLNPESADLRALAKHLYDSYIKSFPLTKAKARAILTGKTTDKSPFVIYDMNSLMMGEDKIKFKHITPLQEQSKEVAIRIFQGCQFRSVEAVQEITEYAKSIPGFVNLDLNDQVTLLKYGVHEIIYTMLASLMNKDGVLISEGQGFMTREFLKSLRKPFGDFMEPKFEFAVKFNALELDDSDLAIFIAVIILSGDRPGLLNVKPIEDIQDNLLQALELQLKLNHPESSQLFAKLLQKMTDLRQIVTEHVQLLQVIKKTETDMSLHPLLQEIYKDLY
Sequence of Bile acid receptor (Homo sapiens) (Q96RI1 whole entry, looked up): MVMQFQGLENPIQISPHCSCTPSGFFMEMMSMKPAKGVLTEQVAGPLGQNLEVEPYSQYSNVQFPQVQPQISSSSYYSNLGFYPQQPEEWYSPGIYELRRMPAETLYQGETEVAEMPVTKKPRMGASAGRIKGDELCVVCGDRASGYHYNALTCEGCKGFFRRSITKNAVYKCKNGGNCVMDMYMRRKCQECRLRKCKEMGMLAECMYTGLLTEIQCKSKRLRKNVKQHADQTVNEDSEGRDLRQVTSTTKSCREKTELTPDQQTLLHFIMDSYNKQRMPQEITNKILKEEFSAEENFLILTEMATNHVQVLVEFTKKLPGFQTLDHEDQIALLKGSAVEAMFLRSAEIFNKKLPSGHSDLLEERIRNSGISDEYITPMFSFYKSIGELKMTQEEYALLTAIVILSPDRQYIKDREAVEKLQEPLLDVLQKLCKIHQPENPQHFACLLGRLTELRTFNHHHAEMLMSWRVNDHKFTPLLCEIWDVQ

Take `O=C(O)c1cc2ccccc2cc1O`: the Potency result in test [1], in test [3], in [7], in test [8] and in [11] was “inactive” in each case. The Potency in test [2] is 60.7 µM (active) and 30.6 µM (active). The result in test [4], in test [5], in [6], in [9], in [10] and in test [12] was inactive. Moreover, the outcome in test [13], in test [14], in [15] and in test [16] was inactive.
On to `CC(=O)OCc1ccccc1`, for which the Potency entry in [1], in test [2], in [3], in test [7], in [8] and in test [11] was “inactive” throughout. Moreover, the outcome in test [4], in test [5], in [6], in [9], in test [17] and in [12] was inactive. Besides, the result in [13], in test [18], in [14], in [15] and in test [16] was inactive.
As for `N#Cc1ccccc1`, the Potency entry in test [1], in [2], in [3], in test [7], in test [8] and in [11] was “inactive” each time. Further, the compound was classed as inactive in test [4], in test [5], in test [6], in test [9], in test [17] and in test [10]. Moreover, the outcome in test [12], in test [13], in test [19], in test [20], in [14] and in test [15] was inactive. Also, the call in [16] was inactive.
For the compound `C=C(C)CNCC`, the Potency result in test [1], in test [2], in [3], in [7], in test [8] and in [11] was “inactive” in each case. For the same compound, the compound was called inactive in test [4], in test [5], in test [6], in test [9], in [17] and in test [10]. Moreover, the compound was called inactive in test [12], in test [13], in test [18], in test [14], in [15] and in test [16].
Regarding `COCCOC(=O)c1ccccc1C(=O)OCCOC`, the Potency result in test [1], in [2], in [3], in test [7], in [8] and in test [11] was “inactive” in each case. Moreover, the compound was classed as inactive in test [4], in test [5], in test [6], in test [9], in [17] and in test [10]. The compound was called inactive in test [12], in [13], in test [14], in [15] and in [16].
Regarding `C[C@]12CC[C@@H]3c4ccc(O)cc4CC[C@H]3[C@@H]1C[C@@H](O)[C@@H]2O`, the Potency entry in test [1], in [2], in [3], in test [7], in test [8] and in test [11] was “inactive” in each case. In addition, the call in test [4], in test [5], in [6], in [9], in [17] and in test [10] was inactive. Moreover, the compound was called inactive in [12], in test [13], in [14], in [15] and in [16].
For `C=CC[N+](C)(C)CC=C`, the Potency entry in test [1], in [2], in test [3], in test [7], in [8] and in test [11] was “inactive” each time. Moreover, the outcome in test [4], in test [5], in test [6], in [9], in test [12] and in [13] was inactive. Further, the result in test [18], in test [14], in [15] and in test [16] was inactive.
Take `NCCN1CCNCC1`: the Potency entry in [1], in [2], in test [3], in [7], in [8] and in test [11] was “inactive” in each case. Also, the outcome in [4], in test [5], in test [6], in test [9], in test [17] and in test [10] was inactive. In addition, the call in test [12], in test [13], in test [14], in [15] and in [16] was inactive.
As to `CCCCCCCCCCO`, the Potency result in test [1], in test [2], in test [3], in [7] and in test [8] was “inactive” each time. For the same compound, the compound was called inactive in test [4], in test [5], in [6], in test [9], in test [17] and in [10]. Moreover, the outcome in test [12], in test [19], in test [18], in test [20], in [14] and in [15] was inactive.
